This passage reports cell viability results from the supplement of paper PMC6522484.

± gives the standard deviation of the averaged measurements.

The subject of the first assay is DLD1. Description: cell viability (CellTiter-Glo) relative to plate median (fraction of plate median); higher = more viable cells. Particulars: 5 µM; treatment time 24 h; reporter: 7TFP. A digest of the protocol: (§1)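 Library compounds were added at a final concentration of 5 µM for 24 h to colorectal cancer cells stably transduced with a lentiviral TCF/Wnt firefly luciferase reporter. Reported values are firefly luciferase or CellTiterGlo luminescence, normalised per well to the plate median. Each value averages two independent replicates.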
Consider `CC(=O)N[C@@H](CC(=O)N[C@@H](CCC(=O)O)C(=O)O)C(=O)O`, for which the cell viability came to 1.01 ± 0.014.

The compound `COc1c(N2CCNC(C)C2)c(F)cc2c(=O)c(C(=O)O)cn(C3CC3)c12` (stereo not drawn) returned a cell viability of 0.925 ± 0.18.

With `CCCCCCCCCCCC[C@H](O)[C@@H]1CC[C@@H]([C@@H](O)CCCCCCCC(=O)CC[C@@H](O)CC2=C[C@H](C)OC2=O)O1` [annocherin], the cell viability was found to be 0.904 ± 0.09.

The compound `COc1ccc(C(=O)c2ccc(O)cc2)c(O)c1O` came in with a cell viability of 1.015 ± 0.0071.

`O=C(O)c1cc2cc(F)ccc2[nH]1` yielded a cell viability of 1.02 ± 0.053.

The compound `O=C(CCc1ccc(O)cc1)c1c(O)cc(O)cc1O[C@@H]1OC(CO)[C@@H](O)[C@@H](O)C1O` (stereo partly drawn) showed a cell viability of 1.07 ± 0.064.

`CC(=O)/C(=C\c1ccccc1)CC(=O)O` yielded a cell viability of 0.984 ± 0.037.

`CCN(CC)CCCC(C)Nc1ccnc2cc(Cl)ccc12` (stereo not drawn): the cell viability stood at 1.05 ± 0.096.

The compound `CCCc1cc(=O)[nH]c(=S)[nH]1` came in with a cell viability of 0.959 ± 0.033.

For the compound `CC(C(=O)O)c1ccc(N2Cc3ccccc3C2=O)cc1` (stereo not drawn), the cell viability worked out at 0.986 ± 0.035.

As to `CN(C)C(=O)C(CCN1CCC(O)(c2ccc(Cl)cc2)CC1)(c1ccccc1)c1ccccc1`, the cell viability is 0.892 ± 0.14.

Turning to `C[C@H](CCC(=O)O)[C@H]1CC[C@H]2[C@@H]3CC[C@@H]4C[C@H](O)CC[C@]4(C)[C@H]3C[C@H](O)[C@]12C`, the cell viability came out at 0.982 ± 0.025.

As for `CC(=O)O[C@@H]1C[C@@]2(C)C(CC[C@@H]2C(C)=O)C2CCC3=CC(=O)CC[C@]3(C)C21` (stereo partly drawn), the cell viability was 0.943 ± 0.019.

`COc1cccc(/C=C/C(=O)O)c1C(C)C` came in with a cell viability of 0.981 ± 0.042.

On to `Nc1ncn([C@@H]2O[C@H](CO)[C@@H](O)[C@H]2O)c(=O)n1`, for which the cell viability came to 0.992 ± 0.011.

Regarding `CCCCCCCC/C=C/CCCCCCCCOP(=O)([O-])OCC[N+](C)(C)C`, the cell viability amounted to 0.984 ± 0.052.

`CCC(=O)OCC(=O)[C@@]1(OC(=O)CC)[C@H](C)CC2C3C([C@@H](O)C[C@@]21C)[C@@]1(C)C=CC(=O)C=C1C[C@H]3Cl` (stereo partly drawn) showed a cell viability of 1.01 ± 0.014.

Consider `COc1cccc2c1CCC1=CC(=O)CC[C@@]12C`, for which the cell viability amounted to 1.09 ± 0.099.

Turning to `CCn1nc(C(=O)O)c(=O)c2cc3c(cc21)OCO3`, the cell viability stood at 1.01 ± 0.035.

In turn, `O=C(O)c1cn(-c2ccc(F)cc2)c2cc(N3CCNCC3)c(F)cc2c1=O` returned a cell viability of 0.906 ± 0.012.

In turn, `O=C(O)C(S)C(S)C(=O)O` (stereo not drawn) displayed a cell viability of 1.04 ± 0.05.

`CCOc1ccc(NC(C)=O)cc1` came in with a cell viability of 0.956 ± 0.12.

Regarding `O=C(Oc1cccc2cccnc12)c1ccccc1`, the cell viability is 0.999 ± 0.044.

In the case of `CC(C)=CCc1c(O)cc(C)oc1=O`, the cell viability was 1.05 ± 0.17.

`O=C(O)COCCN1CCN(C(c2ccccc2)c2ccc(Cl)cc2)CC1` (stereo not drawn) displayed a cell viability of 0.94 ± 0.054.

`O=C1C=C2CC3(O)COc4cc(O)ccc4C3=C2C=C1O` (stereo not drawn) gave a cell viability of 1.02 ± 0.11.

Regarding `CC(C(=O)O)c1cccc(C(=O)c2ccccc2)c1` (stereo not drawn), the cell viability came out at 1.14 ± 0.13.

`CC(C)c1c(O)c(-c2cc3c(c(C(C)C)c2O)CCC2C(C)(C)CCC[C@]32C)cc2c1CCC1C(C)(C)CCC[C@]21C` (stereo partly drawn) came in with a cell viability of 1.02 ± 0.083.

With `O=C1CN2Cc3c(ccc(Cl)c3Cl)N=C2N1`, the cell viability amounted to 1.05 ± 0.081.

Compound `CC#C[C@]1(O)CC[C@H]2[C@@H]3CCC4=CC(=O)CCC4=C3[C@@H](c3ccc(N(C)C)cc3)C[C@@]21C` registered a cell viability of 0.972 ± 0.023.

The compound `CCCc1nc2c(C)cc(-c3nc4ccccc4n3C)cc2n1Cc1ccc(-c2ccccc2C(=O)O)cc1` registered a cell viability of 0.975 ± 0.12.

`COC(=O)C[C@H]1C(C)(C)[C@@H](OC(C)=O)[C@@H]2CC3=C4CC(=O)O[C@@H](c5ccoc5)[C@]4(C)CC[C@@H]3[C@@]1(C)C2=O` registered a cell viability of 0.9945 ± 0.0078.

For `CC(C)NCC(O)COc1cccc2ccccc12` (stereo not drawn), the cell viability amounted to 0.927 ± 0.16.

`COc1cc2c(cc1-c1coc3c4c(c(OC)cc3c1=O)OC(C)(C)C=C4)OCO2` registered a cell viability of 0.998 ± 0.017.

`CC(C)=CCc1c(O)cc2oc(C)cc(=O)c2c1O` showed a cell viability of 1 ± 0.036.

Regarding `CC(C)NC[C@@H](O)COc1cccc2ccccc12`, the cell viability came out at 1.09 ± 0.057.

Turning to `CCOC(=O)[N-]c1c[n+](N2CCOCC2)no1`, the cell viability worked out at 1.065 ± 0.0071.

`COc1ccc2c(c1)O[C@@H]1COc3cc(OC)c(OC)cc3[C@@H]1C2=O` yielded a cell viability of 1.02 ± 0.067.

The compound `C[C@H](N)CO` gave a cell viability of 0.911 ± 0.034.

The next assay deals with HCT116. Described as above. Conditions: 5 µM; treatment time 24 h; reporter: TCF4/Wnt. The essentials:
as §1
For the compound `CC(=O)N[C@@H](CC(=O)N[C@@H](CCC(=O)O)C(=O)O)C(=O)O`, the cell viability came out at 1.055 ± 0.0071.

`COc1c(N2CCNC(C)C2)c(F)cc2c(=O)c(C(=O)O)cn(C3CC3)c12` (stereo not drawn): the cell viability worked out at 0.911 ± 0.082.

The compound `CCCCCCCCCCCC[C@H](O)[C@@H]1CC[C@@H]([C@@H](O)CCCCCCCC(=O)CC[C@@H](O)CC2=C[C@H](C)OC2=O)O1` [annocherin] yielded a cell viability of 0.871 ± 0.082.

`COc1ccc(C(=O)c2ccc(O)cc2)c(O)c1O` displayed a cell viability of 0.971 ± 0.028.

As to `O=C(O)c1cc2cc(F)ccc2[nH]1`, the cell viability turned out to be 1.115 ± 0.0071.

As for `O=C(CCc1ccc(O)cc1)c1c(O)cc(O)cc1O[C@@H]1OC(CO)[C@@H](O)[C@@H](O)C1O` (stereo partly drawn), the cell viability was 1.01 ± 0.016.

`CC(=O)/C(=C\c1ccccc1)CC(=O)O` displayed a cell viability of 1.03 ± 0.047.

The compound `CCN(CC)CCCC(C)Nc1ccnc2cc(Cl)ccc12` (stereo not drawn) yielded a cell viability of 1.04 ± 0.12.

In turn, `CCCc1cc(=O)[nH]c(=S)[nH]1` showed a cell viability of 1.065 ± 0.0071.

Consider `CC(C(=O)O)c1ccc(N2Cc3ccccc3C2=O)cc1` (stereo not drawn), for which the cell viability amounted to 1.06 ± 0.035.

As to `CN(C)C(=O)C(CCN1CCC(O)(c2ccc(Cl)cc2)CC1)(c1ccccc1)c1ccccc1`, the cell viability was determined as 0.912 ± 0.033.

As to `C[C@H](CCC(=O)O)[C@H]1CC[C@H]2[C@@H]3CC[C@@H]4C[C@H](O)CC[C@]4(C)[C@H]3C[C@H](O)[C@]12C`, the cell viability came out at 1.04 ± 0.11.

Compound `CC(=O)O[C@@H]1C[C@@]2(C)C(CC[C@@H]2C(C)=O)C2CCC3=CC(=O)CC[C@]3(C)C21` (stereo partly drawn) showed a cell viability of 1.09 ± 0.042.

On to `COc1cccc(/C=C/C(=O)O)c1C(C)C`, for which the cell viability turned out to be 1.03 ± 0.093.

`Nc1ncn([C@@H]2O[C@H](CO)[C@@H](O)[C@H]2O)c(=O)n1` returned a cell viability of 0.945 ± 0.035.

Regarding `CCCCCCCC/C=C/CCCCCCCCOP(=O)([O-])OCC[N+](C)(C)C`, the cell viability was found to be 0.886 ± 0.2.

`CCC(=O)OCC(=O)[C@@]1(OC(=O)CC)[C@H](C)CC2C3C([C@@H](O)C[C@@]21C)[C@@]1(C)C=CC(=O)C=C1C[C@H]3Cl` (stereo partly drawn) came in with a cell viability of 1.02 ± 0.014.

In turn, `COc1cccc2c1CCC1=CC(=O)CC[C@@]12C` returned a cell viability of 1.004 ± 0.0085.

For the compound `CCn1nc(C(=O)O)c(=O)c2cc3c(cc21)OCO3`, the cell viability was 0.972 ± 0.015.

Turning to `O=C(O)c1cn(-c2ccc(F)cc2)c2cc(N3CCNCC3)c(F)cc2c1=O`, the cell viability was found to be 0.949 ± 0.029.

Regarding `O=C(O)C(S)C(S)C(=O)O` (stereo not drawn), the cell viability was determined as 1.03 ± 0.099.

Compound `CCOc1ccc(NC(C)=O)cc1` yielded a cell viability of 1.065 ± 0.0071.

For `O=C(Oc1cccc2cccnc12)c1ccccc1`, the cell viability is 0.891 ± 0.029.

`CC(C)=CCc1c(O)cc(C)oc1=O` came in with a cell viability of 1.07 ± 0.12.

In turn, `O=C(O)COCCN1CCN(C(c2ccccc2)c2ccc(Cl)cc2)CC1` (stereo not drawn) came in with a cell viability of 0.896 ± 0.05.

Compound `O=C1C=C2CC3(O)COc4cc(O)ccc4C3=C2C=C1O` (stereo not drawn) came in with a cell viability of 1.06 ± 0.12.

`CC(C(=O)O)c1cccc(C(=O)c2ccccc2)c1` (stereo not drawn) showed a cell viability of 0.931 ± 0.035.

Compound `CC(C)c1c(O)c(-c2cc3c(c(C(C)C)c2O)CCC2C(C)(C)CCC[C@]32C)cc2c1CCC1C(C)(C)CCC[C@]21C` (stereo partly drawn) returned a cell viability of 1.07 ± 0.1.

Regarding `O=C1CN2Cc3c(ccc(Cl)c3Cl)N=C2N1`, the cell viability was 1.04.

Compound `CC#C[C@]1(O)CC[C@H]2[C@@H]3CCC4=CC(=O)CCC4=C3[C@@H](c3ccc(N(C)C)cc3)C[C@@]21C` displayed a cell viability of 1.04 ± 0.12.

On to `CCCc1nc2c(C)cc(-c3nc4ccccc4n3C)cc2n1Cc1ccc(-c2ccccc2C(=O)O)cc1`, for which the cell viability amounted to 0.992 ± 0.054.

Compound `COC(=O)C[C@H]1C(C)(C)[C@@H](OC(C)=O)[C@@H]2CC3=C4CC(=O)O[C@@H](c5ccoc5)[C@]4(C)CC[C@@H]3[C@@]1(C)C2=O` yielded a cell viability of 1.045 ± 0.0071.

The compound `CC(C)NCC(O)COc1cccc2ccccc12` (stereo not drawn) registered a cell viability of 0.997 ± 0.047.

Take `COc1cc2c(cc1-c1coc3c4c(c(OC)cc3c1=O)OC(C)(C)C=C4)OCO2`: the cell viability was 1.06 ± 0.014.

In turn, `CC(C)=CCc1c(O)cc2oc(C)cc(=O)c2c1O` registered a cell viability of 0.981 ± 0.055.

In turn, `CC(C)NC[C@@H](O)COc1cccc2ccccc12` had a cell viability of 1.06.

For the compound `CCOC(=O)[N-]c1c[n+](N2CCOCC2)no1`, the cell viability was found to be 1.01 ± 0.089.

In turn, `COc1ccc2c(c1)O[C@@H]1COc3cc(OC)c(OC)cc3[C@@H]1C2=O` had a cell viability of 0.841 ± 0.074.

For `C[C@H](N)CO`, the cell viability was 0.902 ± 0.047.
